These results are taken from ChEMBL document CHEMBL3988442, “University of Dundee, Small-Polar-MMV Screening Library” (2021).

For part of these data: Results with a measured potency or affinity are listed apart.

Set-up in all cases: scale not given: direction of the effect not stated beside the values
Experiment [1] concerns the target Protein translocase subunit SecA (Escherichia coli (strain K12)) (UniProt P10408). Kind of experiment: Assay to Identify E. coli SecA ATPase Inhibitors. Particulars: 30 µM. It counts as functional.
Experiment [2] concerns the target T1, Ubiquitin-activating enzyme e1, putative (Leishmania donovani (strain BPK282A1)) (UniProt E9BSI1).
T1 sequence (whole entry): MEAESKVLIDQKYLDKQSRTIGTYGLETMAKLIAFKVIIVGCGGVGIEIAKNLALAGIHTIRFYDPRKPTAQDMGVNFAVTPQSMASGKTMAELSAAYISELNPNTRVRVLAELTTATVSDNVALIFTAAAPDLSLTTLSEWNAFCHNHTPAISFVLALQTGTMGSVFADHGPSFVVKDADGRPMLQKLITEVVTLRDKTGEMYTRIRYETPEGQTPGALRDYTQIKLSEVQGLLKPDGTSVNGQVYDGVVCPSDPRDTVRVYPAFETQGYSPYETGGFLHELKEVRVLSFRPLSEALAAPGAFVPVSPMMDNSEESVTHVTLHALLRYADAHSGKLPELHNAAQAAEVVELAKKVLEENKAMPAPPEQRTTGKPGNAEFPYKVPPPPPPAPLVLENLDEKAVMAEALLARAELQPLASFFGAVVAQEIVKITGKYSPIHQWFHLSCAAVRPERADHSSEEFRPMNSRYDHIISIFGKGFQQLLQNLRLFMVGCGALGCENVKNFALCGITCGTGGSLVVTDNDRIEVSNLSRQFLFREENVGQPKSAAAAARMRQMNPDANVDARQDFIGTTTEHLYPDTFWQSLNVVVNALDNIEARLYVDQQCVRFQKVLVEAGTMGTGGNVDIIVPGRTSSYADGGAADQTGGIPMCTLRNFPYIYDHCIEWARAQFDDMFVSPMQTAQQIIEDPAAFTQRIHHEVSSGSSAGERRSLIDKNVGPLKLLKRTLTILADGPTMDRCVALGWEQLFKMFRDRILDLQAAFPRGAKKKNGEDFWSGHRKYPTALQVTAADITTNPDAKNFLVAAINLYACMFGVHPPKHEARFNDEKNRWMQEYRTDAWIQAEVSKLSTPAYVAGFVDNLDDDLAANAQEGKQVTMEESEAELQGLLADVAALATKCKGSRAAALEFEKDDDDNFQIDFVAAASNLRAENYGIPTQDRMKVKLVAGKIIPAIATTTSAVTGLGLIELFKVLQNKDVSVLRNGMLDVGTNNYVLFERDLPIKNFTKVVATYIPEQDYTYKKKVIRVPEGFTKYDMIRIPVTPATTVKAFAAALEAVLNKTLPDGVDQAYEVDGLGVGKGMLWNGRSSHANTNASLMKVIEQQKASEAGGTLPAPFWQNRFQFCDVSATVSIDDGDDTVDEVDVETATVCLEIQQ
Kind of experiment: Leishmania donovani Ubiquitin Activating Enzyme (LdE1). It counts as functional. Particulars: 30 µM.

Experiment [3] deals with Sialic acid-binding Ig-like lectin 9 (Homo sapiens) (UniProt Q9Y336). Kind of experiment: Hs-Siglec9 ALPHAscreen SOP 20170721. The following applies: 10 µM.
Chain of Sialic acid-binding Ig-like lectin 9 (Homo sapiens) (Q9Y336 whole entry): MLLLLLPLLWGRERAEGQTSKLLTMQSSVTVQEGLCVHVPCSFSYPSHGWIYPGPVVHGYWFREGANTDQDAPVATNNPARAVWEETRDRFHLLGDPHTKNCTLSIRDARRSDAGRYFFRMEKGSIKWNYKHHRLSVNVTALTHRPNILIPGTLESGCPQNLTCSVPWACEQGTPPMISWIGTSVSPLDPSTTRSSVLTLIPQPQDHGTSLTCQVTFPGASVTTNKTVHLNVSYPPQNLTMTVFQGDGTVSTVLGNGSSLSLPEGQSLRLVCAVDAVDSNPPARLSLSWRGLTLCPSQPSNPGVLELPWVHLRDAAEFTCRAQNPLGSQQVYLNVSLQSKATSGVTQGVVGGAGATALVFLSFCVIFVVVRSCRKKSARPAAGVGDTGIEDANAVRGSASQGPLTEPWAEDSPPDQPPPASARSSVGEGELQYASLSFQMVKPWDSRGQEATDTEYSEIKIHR
Experiment [4] concerns Trypanosoma cruzi. In words: Trypanosoma cruzi phosphomannomutase and mannose-1-phosphate guanylyltransferase assay. The following applies: 10 µM. It is filed as functional.
Experiment [5] deals with T2, Arginase-2, mitochondrial (Homo sapiens) (UniProt P78540).
T2 sequence (whole entry): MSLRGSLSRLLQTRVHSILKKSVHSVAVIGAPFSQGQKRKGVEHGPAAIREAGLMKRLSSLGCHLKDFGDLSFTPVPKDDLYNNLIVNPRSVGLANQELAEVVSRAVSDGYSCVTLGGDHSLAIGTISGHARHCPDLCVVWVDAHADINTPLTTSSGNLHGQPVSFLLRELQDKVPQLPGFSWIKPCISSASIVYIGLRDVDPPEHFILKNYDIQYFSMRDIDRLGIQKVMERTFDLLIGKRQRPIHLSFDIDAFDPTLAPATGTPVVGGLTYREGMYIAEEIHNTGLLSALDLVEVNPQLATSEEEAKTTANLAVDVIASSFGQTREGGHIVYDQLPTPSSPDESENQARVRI
Kind of experiment: in vitro enzyme assay to detect the production of urea directly proportional to the activity of Arginase II. Also: in the data most compounds retested in dose-response had high values. It counts as functional. The following applies: 33.3 µM.

For experiment [6], the target named is T3, Proteasome subunit beta (Trypanosoma cruzi) (UniProt O96673).
T3 sequence (whole entry): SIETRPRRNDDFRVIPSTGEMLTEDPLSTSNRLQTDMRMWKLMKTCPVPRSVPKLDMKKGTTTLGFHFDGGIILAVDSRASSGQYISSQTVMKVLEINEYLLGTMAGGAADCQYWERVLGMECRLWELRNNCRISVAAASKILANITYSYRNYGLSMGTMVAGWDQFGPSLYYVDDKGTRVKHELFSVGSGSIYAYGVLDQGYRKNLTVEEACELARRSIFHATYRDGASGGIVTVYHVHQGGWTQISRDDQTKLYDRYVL
In words: Trypanosoma cruzi proteasome chymotrypsin-like activity (TcProtChymo) assay. Also: in the data most compounds retested in dose-response had high values. The following applies: 9.37 µM. It is filed as functional.

The species entered for experiment [7] is Homo sapiens. In words: To identify inhibition of the IFN signalling (Jak-Stat) pathway via expression of an eGFP reporter gene under the control of an IFN-stimulated response element (ISRE) containing MxA promoter. The following applies: 30 µM. It is filed as functional.
Experiment [8] has as its target T4, Tyrosyl-tRNA synthetase, putative (Trypanosoma cruzi (strain CL Brener)) (UniProt Q4DSP6).
T4 sequence (whole entry): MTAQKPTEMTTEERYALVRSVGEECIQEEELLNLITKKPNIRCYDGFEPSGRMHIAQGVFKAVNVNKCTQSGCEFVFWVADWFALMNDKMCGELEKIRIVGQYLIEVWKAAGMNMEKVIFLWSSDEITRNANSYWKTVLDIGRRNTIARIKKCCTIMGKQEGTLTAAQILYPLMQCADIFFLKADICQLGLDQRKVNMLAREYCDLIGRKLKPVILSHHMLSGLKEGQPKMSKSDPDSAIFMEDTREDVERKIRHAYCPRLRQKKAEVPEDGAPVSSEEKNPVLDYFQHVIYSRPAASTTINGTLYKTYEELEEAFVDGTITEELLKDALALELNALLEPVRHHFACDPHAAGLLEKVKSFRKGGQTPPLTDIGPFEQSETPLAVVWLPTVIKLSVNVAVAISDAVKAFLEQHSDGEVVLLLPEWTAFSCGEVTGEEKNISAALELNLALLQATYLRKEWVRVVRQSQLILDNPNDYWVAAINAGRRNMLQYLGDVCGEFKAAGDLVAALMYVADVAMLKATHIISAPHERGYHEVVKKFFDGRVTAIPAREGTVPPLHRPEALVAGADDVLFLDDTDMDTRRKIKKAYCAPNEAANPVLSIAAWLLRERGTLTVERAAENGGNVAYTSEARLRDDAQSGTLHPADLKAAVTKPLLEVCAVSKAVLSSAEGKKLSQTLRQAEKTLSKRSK
In words: Trypanosoma cruzi tyrosyl tRNA synthetase (TcYRS) _High Tyrosine SOP. Also: in the data most compounds retested in dose-response had high values. It is filed as functional. The following applies: 30 µM.

In experiment [9] the target is T4, Tyrosyl-tRNA synthetase, putative (Trypanosoma cruzi (strain CL Brener)). In words: Trypanosoma cruzi tyrosyl tRNA synthetase (TcYRS) SOP. It is filed as functional. Particulars: 30 µM.
Experiment [10] deals with Chromo domain-containing protein 1 (Saccharomyces cerevisiae (strain ATCC 204508 / S288c) (Baker's yeast)) (UniProt P32657). In words: ScCHD-1 Enzyme Inhibition Assay. Also: in the data most compounds retested in dose-response had high values. It counts as functional. The following applies: 30 µM.
Chain of Chromo domain-containing protein 1 (Saccharomyces cerevisiae (strain ATCC 204508 / S288c) (Baker's yeast)) (P32657 whole entry, the tested form may be a part): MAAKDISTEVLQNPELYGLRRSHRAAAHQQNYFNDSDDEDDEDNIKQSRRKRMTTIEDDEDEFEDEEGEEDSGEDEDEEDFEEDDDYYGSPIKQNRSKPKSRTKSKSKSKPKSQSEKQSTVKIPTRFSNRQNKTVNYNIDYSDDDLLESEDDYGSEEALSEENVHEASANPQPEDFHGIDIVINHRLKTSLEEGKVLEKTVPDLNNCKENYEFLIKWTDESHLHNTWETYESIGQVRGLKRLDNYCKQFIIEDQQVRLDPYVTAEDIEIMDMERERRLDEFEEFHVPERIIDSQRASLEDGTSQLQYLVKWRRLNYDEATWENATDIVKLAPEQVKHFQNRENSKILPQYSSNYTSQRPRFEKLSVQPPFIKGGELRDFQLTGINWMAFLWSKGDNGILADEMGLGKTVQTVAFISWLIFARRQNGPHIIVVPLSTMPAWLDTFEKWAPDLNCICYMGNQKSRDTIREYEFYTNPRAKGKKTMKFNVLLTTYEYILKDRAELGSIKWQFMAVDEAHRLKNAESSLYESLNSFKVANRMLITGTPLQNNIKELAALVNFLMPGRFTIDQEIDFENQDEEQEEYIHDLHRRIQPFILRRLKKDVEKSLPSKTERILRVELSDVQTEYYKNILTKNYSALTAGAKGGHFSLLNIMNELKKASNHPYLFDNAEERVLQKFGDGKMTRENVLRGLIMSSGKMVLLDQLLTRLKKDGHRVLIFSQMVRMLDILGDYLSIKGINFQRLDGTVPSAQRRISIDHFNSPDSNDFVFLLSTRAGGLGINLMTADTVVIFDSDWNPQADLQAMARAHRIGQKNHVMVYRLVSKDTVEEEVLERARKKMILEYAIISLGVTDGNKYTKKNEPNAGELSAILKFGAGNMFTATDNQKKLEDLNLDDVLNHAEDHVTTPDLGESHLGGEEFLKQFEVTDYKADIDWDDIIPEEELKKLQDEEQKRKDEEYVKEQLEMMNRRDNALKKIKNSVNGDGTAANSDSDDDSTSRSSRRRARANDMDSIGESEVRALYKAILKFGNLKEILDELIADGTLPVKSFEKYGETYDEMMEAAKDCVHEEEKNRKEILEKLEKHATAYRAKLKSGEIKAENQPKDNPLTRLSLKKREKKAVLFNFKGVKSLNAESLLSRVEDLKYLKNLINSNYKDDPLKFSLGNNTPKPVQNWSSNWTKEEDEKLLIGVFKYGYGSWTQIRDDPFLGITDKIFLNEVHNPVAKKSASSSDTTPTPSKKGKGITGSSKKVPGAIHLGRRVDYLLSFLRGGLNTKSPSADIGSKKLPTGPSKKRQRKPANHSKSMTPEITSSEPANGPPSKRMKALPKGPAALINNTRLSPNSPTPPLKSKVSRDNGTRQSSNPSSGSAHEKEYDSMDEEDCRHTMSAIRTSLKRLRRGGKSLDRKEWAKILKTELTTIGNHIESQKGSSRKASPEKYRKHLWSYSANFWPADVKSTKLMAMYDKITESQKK

Chain of Protein translocase subunit SecA (Escherichia coli (strain K12)) (P10408 whole entry): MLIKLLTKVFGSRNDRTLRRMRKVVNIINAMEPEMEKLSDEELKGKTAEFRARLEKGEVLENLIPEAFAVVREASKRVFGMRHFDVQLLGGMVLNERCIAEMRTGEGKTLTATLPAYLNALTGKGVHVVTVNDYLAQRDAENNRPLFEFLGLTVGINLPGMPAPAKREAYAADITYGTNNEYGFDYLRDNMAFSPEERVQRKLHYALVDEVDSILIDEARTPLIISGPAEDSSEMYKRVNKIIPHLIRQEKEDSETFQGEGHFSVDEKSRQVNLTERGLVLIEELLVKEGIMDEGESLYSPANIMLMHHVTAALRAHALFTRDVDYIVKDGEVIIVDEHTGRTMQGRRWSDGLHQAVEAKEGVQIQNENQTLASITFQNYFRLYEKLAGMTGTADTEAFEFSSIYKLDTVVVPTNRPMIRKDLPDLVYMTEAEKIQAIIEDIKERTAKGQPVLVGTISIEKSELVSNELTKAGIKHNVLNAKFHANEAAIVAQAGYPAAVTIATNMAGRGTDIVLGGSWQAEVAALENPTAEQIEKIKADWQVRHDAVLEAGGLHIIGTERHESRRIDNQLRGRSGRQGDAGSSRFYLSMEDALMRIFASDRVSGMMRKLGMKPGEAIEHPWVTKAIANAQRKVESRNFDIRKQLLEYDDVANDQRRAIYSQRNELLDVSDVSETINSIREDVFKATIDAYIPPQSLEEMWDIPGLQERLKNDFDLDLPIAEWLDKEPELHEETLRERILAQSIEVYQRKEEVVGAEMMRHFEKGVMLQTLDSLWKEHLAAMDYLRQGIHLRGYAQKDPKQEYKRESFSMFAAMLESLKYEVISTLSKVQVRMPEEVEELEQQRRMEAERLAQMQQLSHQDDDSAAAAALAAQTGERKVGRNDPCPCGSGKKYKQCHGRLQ

Consider `Cc1cc(NC(=O)CN2CCCC2c2noc(C(C)C)n2)n(C)n1` (stereo not given), for which the Percent Effect is 0.91% in [1]; -42.7% in experiment [2]; 2.01% in experiment [3]; 0% in [4]; -0.444% in [5]; 4.67% in [6]. For the same compound, the Percent Effect in experiment [7] was -3.3%; in experiment [8], 2.63%; in experiment [9], 5.13%; in [10], 0.723%.
For the compound `CN1CCN(c2cc(CNC(=O)c3ccc(=O)[nH]n3)ccn2)CC1`, the Percent Effect in experiment [1] is -0.863%; in [2], 12.8%; in [3], -10.3%; in [4] it was -2.16%; in experiment [5], 9.43%; in [6], 9.81%. Besides, the Percent Effect in experiment [7] was 23.3%; in [8] it was 6.22%; in [9] it was 18.1%; in experiment [10], -2.33%.
Consider `Cc1nn2cccnc2c1C(=O)N1CCCC(Nc2ccccc2)C1` (stereo not given), for which the Percent Effect in [1] was -3.41%; in experiment [2], 0%; in [3] it was 1%; in experiment [4], -0.803%; in experiment [5], 7.54%; in experiment [6], -2.46%. Besides, the Percent Effect in [7] is -3.46%; in [8] it was 5.79%; in experiment [9], 5.13%; in experiment [10], 8.56%.
Regarding `COCCN1C(=O)C[C@@H]2[C@H]1CCN2C(=O)COc1ccccc1`, the Percent Effect in experiment [1] was -4.5%; in [2], 6.49%; in experiment [3], -2.28%; in experiment [4], -3.02%; in experiment [5], -4.86%; in experiment [6], 15.6%. Moreover, the Percent Effect in [7] was -17.9%; in [8] it was 2.63%; in experiment [9], 10.3%; in [10], -1.49%.
In the case of `Cn1ccc(CN2CCCC2c2ccc3c(c2)OCCCO3)cc1=O` (stereo not given), the Percent Effect in experiment [1] is -1.37%; in experiment [2], 7.69%; in experiment [3], -4.76%; in experiment [4] it was 1.78%; in experiment [5], 6.56%; in experiment [6] it was 18.2%. Moreover, the Percent Effect in [7] is 22%; in experiment [8], 9.09%; in [9] it was 20.5%; in experiment [10], -1.67%.
Consider `O=C(c1ccc(F)cc1F)N1CC[C@H](O)[C@@H](N2CCOCC2)CC1`, for which the Percent Effect in experiment [1] was -1.33%; in experiment [2], 6.67%; in [3], 3.3%; in experiment [4], -1.58%; in experiment [5], 3.98%; in experiment [6] it was 3.94%. For the same compound, the Percent Effect in [7] was 12.8%; in [8], 2.12%; in experiment [9] it was 7.5%; in [10] it was -18.1%.
Turning to `CC(C)NC(=O)Nc1ccc(CNCc2cccc(C#N)c2)cc1`, the Percent Effect in experiment [1] was 2.25%; in experiment [2], 20.8%; in experiment [3], 4.68%; in [4], 0.933%; in experiment [5] it was -0.615%; in experiment [6] it was 6.84%. Also, the Percent Effect in experiment [7] was 0.521%; in experiment [8], 9.8%; in experiment [9], 28.2%; in experiment [10], -12.8%.
Regarding `Cc1cc(-c2ccc(C(=O)O)cc2)nc(C2CCCN(C(C)C)C2)n1` (stereo not given), the Percent Effect in experiment [1] was -0.51%; in experiment [2] it was 12%; in experiment [3] it was 1.15%; in [4], 1.77%; in experiment [5] it was 0.885%; in experiment [6] it was 6.08%. For the same compound, the Percent Effect was 4.86% in [7], 6.35% in experiment [8], 17.5% in experiment [9] and -24.7% in experiment [10].
For the compound `O=C(NCc1cc[nH]n1)NCC(c1ccc(F)cc1)N1CCOCC1` (stereo not given), the Percent Effect in experiment [1] is -1.44%; in experiment [2] it was 23.1%; in experiment [3], -10.9%; in experiment [4] it was 4.79%; in experiment [5], 2.87%; in [6], 7.93%. The Percent Effect was 8.57% in experiment [7], 4.31% in experiment [8], 20.5% in experiment [9] and -7.47% in experiment [10].
Turning to `O=C(NCC1COCc2c(-c3cccnc3)nnn2C1)c1cccs1` (stereo not given), the Percent Effect in experiment [1] was -1.54%; in experiment [2], 9.09%; in experiment [3] it was -6.14%; in experiment [4], -8.28%; in [5], -12.2%; in [6] it was 13%. In addition, the Percent Effect in experiment [7] is 4.75%; in experiment [8] it was 10%; in experiment [9], 10.3%; in [10], -4.23%.
Take `CC(=O)N1CC(=O)N(c2ccccc2)CC12CCN(CC1CC1)C2` (stereo not given): the Percent Effect in experiment [1] was -11%; in experiment [2], 1.3%; in experiment [3] it was 22.2%; in experiment [4], -1.27%; in experiment [5], -2.02%; in [6] it was 12.1%. Further, the Percent Effect in [7] is 15.9%; in experiment [8], 2.63%; in [9], -5.13%; in experiment [10], -0.48%.
As to `CCc1nc(C2CCCN2C(=O)c2ccc3c(c2)nnn3CC)no1` (stereo not given), the Percent Effect in [1] is -3.49%; in [2], 0%; in [3], 5.14%; in [4], -1.41%; in experiment [5], 0%; in experiment [6], 3.99%. Further, the Percent Effect in experiment [7] was 11.6%; in experiment [8] it was 2.63%; in experiment [9], 0%; in experiment [10], -12.3%.
